Our source for the composite z-score and z-score values is PubChem BioAssay.

Active and inactive are the calls of the source.

Assay [1] deals with XIP peptide (Xip251-270) binding. As to the kind of experiment: small-molecule binders of XIP peptide, primary screen, biochemical, small-molecule microarray, fluorescence 635/667 nm, 0.1 µg/mL protein (AID 1182). The following applies: fluorescent protein binding, 635 nm, higher = more signal, called active from +8 up or from −8 down.
Another assay has as its system XIP peptide (Xip251-270). Nature of the assay: small-molecule binders of XIP peptide, primary screen, biochemical, small-molecule microarray, fluorescence 635/667 nm, 0.5 µg/mL protein (AID 1183). The following applies: small-molecule microarray binding, fluorescence 635 nm; higher = more signal.
Assay [2] in a line: Plasmodium falciparum growth inhibition, primary screen, strain 3D7, DAPI fluorescence, 100 nL (AID 1184).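 Note: parasites grown inside human red blood cells in medium with human serum.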 The following applies: P. falciparum 3D7 growth, 3 d, higher = more signal.
Assay [3] has as its target Homeobox protein Hox-A13 (Mus musculus) (UniProt Q62424). Nature of the assay: inhibitors of HoxA13-DNA binding, primary screen, biochemical, fluorescence polarization, labeled oligonucleotide (AID 1185). The following applies: 15 min, higher = more signal, called active from +8 up or from −8 down. (Polarisation of emitted light reports the rotation of a fluorescent probe.)

Chain of Homeobox protein Hox-A13 (Mus musculus) (Q62424 whole entry, looked up): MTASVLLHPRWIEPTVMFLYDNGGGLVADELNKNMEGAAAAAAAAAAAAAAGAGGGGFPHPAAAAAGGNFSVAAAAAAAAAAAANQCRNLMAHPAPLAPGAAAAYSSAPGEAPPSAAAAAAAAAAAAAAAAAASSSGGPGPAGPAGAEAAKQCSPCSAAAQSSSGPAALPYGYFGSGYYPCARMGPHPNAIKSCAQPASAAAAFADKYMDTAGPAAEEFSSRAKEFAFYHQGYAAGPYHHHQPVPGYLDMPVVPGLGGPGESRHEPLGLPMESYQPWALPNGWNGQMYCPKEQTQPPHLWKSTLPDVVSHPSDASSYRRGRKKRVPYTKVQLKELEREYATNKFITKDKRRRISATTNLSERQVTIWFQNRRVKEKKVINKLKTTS

With `CCc1cc2c(nc1CC)CCN(CCC(C)=NOCC[C@@H]1C=C[C@H](OC(C)=O)[C@@H](COC(C)=O)O1)C2`, the composite z-score in assay [1] was -0.0297 (inactive); with XIP peptide (Xip251-270), 0.45. Moreover, the z-score in assay [2] was -0.876; in assay [3], -5.38 (inactive).
For `Cc1ccc(S(=O)(=O)N[C@@H]2COC(=O)CC=C[C@@H](C)[C@H](NS(=O)(=O)c3ccc(C)cc3)COC(=O)[C@H](C)NC(=O)CC=C[C@H]2C)cc1`, in that order: -0.668 (inactive), -0.564, -0.196 and -1.11 (inactive).
For `O=C1[C@H]2[C@H]3[C@H](O)[C@H](O)CC(=NOCc4ccccc4)[C@H]3CC[C@H]2C(=O)N1C1CCCCC1`, in that order: 0.288 (inactive), 0.714, -0.369 and 0.449 (inactive).
For `CC(CCC(=O)OC[C@H]1O[C@H](C#Cc2ccccc2)C=C[C@@H]1Oc1ccc(C)cc1)=NO[C@H](C)c1cn([C@@H]2COC[C@H]2O)nn1` the same measures were 0.0435 (inactive), -0.391, -0.114 and -4.04 (inactive).
On to `C[C@@H](c1ccccc1)N1C(=O)[C@H]2[C@H]3[C@H](O)[C@H](O)CC(=NOC[C@@H](O)COCc4ccco4)[C@H]3CC[C@H]2C1=O`, for which the composite z-score was 0.15 (inactive) in assay [1] and 0.316 in the assay on XIP peptide (Xip251-270). In addition, the results for the z-score in assay [2] and in assay [3] were -2.06 and -3.21 (inactive), respectively.
For the compound `CCOC(=O)[C@H](Cc1ccccc1)NC(=O)CCC1CC(OC(=O)NCc2cccc3ccccc23)CC2(CCCC(COC(=O)NCCc3ccccc3OC)O2)O1` (stereo not given in full), the composite z-score in assay [1] is 0.248 (inactive); in the assay with XIP peptide (Xip251-270), 0.374. Further, the z-score in assay [2] was -1.95; in assay [3] it was -0.95 (inactive).
For `CC(C)(C)N1C(=O)[C@H]2[C@H]3[C@H](O)[C@H](O)CC(=NOC[C@@H](O)COCc4ccco4)[C@@H]3CC[C@H]2C1=O` the same measures were -0.484 (inactive), 0.502, -0.0662 and -2.78 (inactive).
For `OC[C@H]1O[C@H](C#Cc2ccccc2)C=C[C@@H]1O` the same measures were 0.0849 (inactive), -0.105, 0.223 and -2.53 (inactive).
For `COC(=O)CC=C1c2ccccc2[C@H](OC)[C@H]1C`, in that order: -1.14 (inactive), -0.302, 0.406 and 0.281 (inactive).
With `C=CC[C@@H]1C=C[C@H](Oc2ccc(C)cc2)[C@@H](COC(=O)NCc2cccc3ccccc23)O1`, the results for the composite z-score (in assay [1]; with XIP peptide (Xip251-270)) were -0.405 (inactive) and 0.427, respectively. Further, the figures for the z-score in assay [2] and in assay [3] were -0.517 and -0.901 (inactive), respectively.
For `COc1ccc(COC(=O)NN=C2C[C@@H](O)[C@@H](O)[C@@H]3[C@@H]4C(=O)N(C(C)(C)C)C(=O)[C@@H]4CC[C@@H]23)cc1`, in that order: 0.457 (inactive), 0.48, 0.553 and -1.64 (inactive).
Consider `CCOC(=O)CCN1C(=O)[C@H]2[C@H]3[C@H](O)[C@H](O)CC(=O)[C@@H]3CC[C@H]2C1=O`, for which the composite z-score in assay [1] was 0.0603 (inactive); with XIP peptide (Xip251-270), 0.61. Moreover, the z-score in assay [2] was -0.0726; in assay [3], -2.98 (inactive).
For `COC(=O)[C@H](C)NC(=O)CCC1CC(OC(=O)NCc2cccc3ccccc23)CC2(CCCC(COC(=O)NCc3ccccc3)O2)O1` (stereo not given in full) the same measures were 0.0457 (inactive), 0.461, -2.02 and -1.39 (inactive).
For `CCOC(=O)[C@H](CC(C)C)NC(=O)CCC1CC(OC(=O)NCc2ccc3c(c2)OCO3)CC2(CCCC(COC(=O)NCCc3ccc(Cl)cc3)O2)O1` (stereo not given in full) the same measures were -0.0891 (inactive), 0.137, -1.66 and -6.16 (inactive).
For `CC(CCN1CCCc2nc(C)c(C)cc21)=NO[C@@H](C)c1cn([C@H](CO)Cc2ccccc2)nn1` the same measures were 0.51 (inactive), 0.244, 0.221 and -0.829 (inactive).
Regarding `COC(=O)[C@@H]1CC[C@H](C)[C@@H](c2ccc(Br)cc2)N1C(=O)C(F)(F)F`, the composite z-score is 0.0945 (inactive) in assay [1] and -0.635 in the assay on XIP peptide (Xip251-270). In addition, the z-score was -0.541 in assay [2] and -0.733 (inactive) in assay [3].
On to `COc1ccc(COC(=O)NN=C2C[C@@H](O)[C@@H](O)[C@@H]3[C@@H]4C(=O)N([C@@H](C)c5ccccc5)C(=O)[C@@H]4CC[C@@H]23)cc1`, for which the figures for the composite z-score (in assay [1]; in the assay with XIP peptide (Xip251-270)) were -0.216 (inactive) and 0.0452, respectively. Further, the values for the z-score in assay [2] and in assay [3] were -0.503 and -2.18 (inactive), respectively.
For `CC(C)CON=C1C[C@@H](O)[C@@H](O)[C@@H]2[C@@H]3C(=O)N(C(C)(C)C)C(=O)[C@@H]3CC[C@@H]12`, in that order: 0.0494 (inactive), -0.295, -1.62 and -0.298 (inactive).
For `CCc1cc2c(nc1CC)CCN(CCC(C)=NOC(C)CN1CCCCc3nc(C)c(C)cc31)C2` (stereo not given), in that order: 0.531 (inactive), 0.61, -1.86 and -7.64 (inactive).
For `COC(=O)[C@H](C)NC(=O)CCC1CC(OC(=O)NCc2cccc3ccccc23)CC2(CCCC(COC(=O)NCc3cccc(C(F)(F)F)c3)O2)O1` (stereo not given in full), in that order: -0.179 (inactive), 0.128, -1.74 and -4.97 (inactive).
